The values that follow come from PubChem BioAssay (Tox21).

Molecules are shown by their SMILES. A number with no mark means an inactive call. Results filed as inconclusive are left out. Calls of active or inactive are those of the source. Unless noted, calls follow the shape of the full dose curve.

The nature of experiment [1]: Nuclear factor erythroid 2-related factor 2/antioxidant responsive element (Nrf2/ARE) small molecule agonists: qHTS cell viability counter screen in human keratinocytes (AID 1919968; active = well fitted curve in the direction sought with a large enough effect in the repeat runs; an effect the other way counts as inactive or inconclusive; also: nearly all actives have a fitted effect of over 55% in size; also: potency is read from the fitted curve at half-maximal effect). A digest of the protocol:
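Viability counter-screen: KeratinoSens reporter cells, DMSO-delivered compounds, 23 h at 37 C, CellTiter-Fluor fluorescence.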

The nature of experiment [2]: Nuclear factor erythroid 2-related factor 2/antioxidant responsive element (Nrf2/ARE) small molecule agonists: luciferase reporter gene qHTS assay in human keratinocytes (AID 1919969). Also: nearly all actives have a fitted effect of over 35% in size. Also: potency is read from the fitted curve at half-maximal effect.
For experiment [3], the target named is Gonadotropin-releasing hormone receptor (Homo sapiens) (UniProt P30968). Briefly: Human gonadotropin-releasing hormone receptor (GnRHR) small molecule agonists, calcium flux assay in GnRHR-HEK293 cells (AID 1920063). Also: nearly all actives have a fitted effect of over 35% in size. Also: potency is read from the fitted curve at half-maximal effect. The gist of the method:
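Tox21-format agonist screen using human GnRHR-expressing HEK293 cells and a fluorescent calcium dye; kinetic 3-min fluorescence reading after compound addition, 15-point concentration series run in triplicate.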

The target in experiment [4] is KiSS-1 receptor (Homo sapiens) (UniProt Q969F8). Put plainly: Human kisspeptin (KISS1R) small molecule agonists, calcium flux assay in KISS1R-HEK293 cells (AID 1920064; active = well fitted curve in the direction sought with a large enough effect in the repeat runs; an effect the other way counts as inactive or inconclusive). A digest of the protocol: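 Intracellular calcium mobilization in KISS1R-HEK293 cells was recorded by fluorescence (Ex/Em 480/540) for 3 min following compound addition to cells pre-loaded 1 h with calcium dye.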
On the technique in general: Calcium assays in cells follow changes in intracellular calcium, usually with a dye or a luminescent sensor.

Experiment [5] can be described thus: G protein-coupled receptor (GPCR) small molecule agonists, calcium flux assay: HEK293 wild type cell line counter screen (AID 1920065). A digest of the protocol:
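In this agonist-mode screen, ATP is the positive control and DMSO the vehicle. Cells grow 18 h before a 1 h dye incubation at 37 C; signal is taken at Ex/Em 480/540 over 3 min.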

Experiment [6] in a line: p53 small molecule agonists, cell-based qHTS assay with human liver microsomes: qHTS cell viability counter screen (AID 1963579). Also: nearly all actives have a fitted effect of over 45% in size. A digest of the protocol: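 p53RE-bla cells, 4,000/well, dosed 5 hours after plating, with human liver microsomes (0.5 mg/mL final) plus NADPH (0.5 mg/mL final), 16 hours at 37 C. Viability read as CellTiter-Glo luminescence after 30 min at room temperature.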

Experiment [7] is described as follows: p53 small molecule agonists, cell-based qHTS assay with rat liver microsomes: qHTS cell viability counter screen (AID 1963580). Also: nearly all actives have a fitted effect of over 45% in size. Also: potency is read from the fitted curve at half-maximal effect. The gist of the method:
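Intracellular ATP, by CellTiter-Glo luminescence, defines viability. HCT-116 p53RE-bla cells, 4,000 per well, were compound-treated in the presence of rat liver microsomes and NADPH for 16 h at 37 C.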

Experiment [8] can be described thus: p53 small molecule agonists, cell-based qHTS assay: qHTS cell viability counter screen (AID 1963581). Also: nearly all actives have a fitted effect of over 45% in size. Also: potency is read from the fitted curve at half-maximal effect. The gist of the method:
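Compounds are pinned onto HCT-116 p53RE-bla cells and left 16 h at 37 C. Following the reporter FRET read, ATP is quantified by CellTiter-Glo luminescence after 30 min at room temperature.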
Background: In qHTS, concentration-response curves come from the screen itself.

Experiment [9] is described as follows: cAMP Responsive Elements (CRE) small molecule agonists, cell-based qHTS assay (AID 1963590). A digest of the protocol:
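FRET-based beta-lactamase readout (LiveBLAzer B/G, 2 h RT) quantified CRE activation in HEK 293T CRE-bla cells after 3 h treatment with DMSO-dissolved compounds.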

A short description of experiment [10]: cAMP Responsive Elements (CRE) small molecule antagonists, cell-based qHTS assay (AID 1963591; active = well fitted inhibition curve with a large enough effect in the signal ratio in the repeat runs, not every such curve was filed as active; the % refers to the signal ratio). A digest of the protocol:
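qHTS in CRE-bla HEK 293T cells: compound in DMSO, then 0.25 uM NKH477 (final), 3 h at 37 °C/5% CO2; beta-lactamase FRET read-out after 2 h substrate incubation.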

For experiment [11], the target named is Beta-2 adrenergic receptor (Homo sapiens) (UniProt P07550). Put plainly: Adrenergic beta2 receptor (ADRB2) small molecule antagonists, cell-based qHTS assay (AID 1963592). Also: series mostly up to about 92 µM; nearly all actives have a fitted effect of over 50% in size. A digest of the protocol: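 Cells (CHO, stable ADRB2 overexpression) incubated 18-20hr at 37C; compounds added from DMSO; agonist mix (1nM isoproterenol, 100uM IBMX, 25uM Ro-20-1724) added; 0.5hr RT; d2-cAMP and anti-cAMP-cryptate added; 1hr RT; 665/615 nm read.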

Experiment [12] has as its target D(2) dopamine receptor (Homo sapiens) (UniProt P14416). Briefly: Dopamine D2 receptor (DRD2) small molecule agonists, cell-based qHTS assay (AID 1963594). Also: nearly all actives have a fitted effect of over 35% in size. The gist of the method: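 cAMP accumulation in DRD2-HEK293 cells measured by HTRF after 1 h detection; compounds added 10 min before NKH477 (200nM […]) forskolin-analogue stimulation, 30 min at room temperature, with Ro20-1724 present at 0.1 mM final.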

The target of experiment [13] is 5-hydroxytryptamine receptor 2A (Homo sapiens) (UniProt P28223). Briefly: 5-hydroxytryptamine receptor 2A (HTR2A) small molecule antagonists, cell-based qHTS assay (AID 1963586). Also: nearly all actives have a fitted effect of over 45% in size. A digest of the protocol:
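Antagonist-mode intracellular calcium assay: DOI (4 nM) added after 5 min compound pre-incubation at room temperature to dye-loaded HTR2A-CHO cells. Fluorescence followed for 3 min, sampled every second.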

For experiment [14] the target is unchanged. Briefly: 5-hydroxytryptamine receptor 2A (HTR2A) small molecule agonists, cell-based qHTS assay (AID 1963587). Also: nearly all actives have a fitted effect of over 30% in size. The gist of the method:
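Kinetic calcium-flux fluorescence (2 min, 1 sec intervals) after compound addition in agonist mode. HTR2A-CHO cells were cultured 18 h, then dye-loaded 1 h at 37 C.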

In experiment [15] the target is Muscarinic acetylcholine receptor M1 (Homo sapiens) (UniProt P11229). Put plainly: Cholinergic receptor muscarinic 1 (CHRM1) small molecule antagonists, cell-based qHTS assay (AID 1963588). Also: nearly all actives have a fitted effect of over 40% in size. The gist of the method: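 CHRM1-CHO calcium-flux assay, antagonist mode. Cells were seeded 18 h, dye-loaded 1 h at 37 C and given compound for 5 min at RT, then acetylcholine was added at 50nM. FDSS fluorescence was read 3 min; 15 concentrations, three runs.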

Experiment [16] has the same target. Briefly: Cholinergic receptor muscarinic 1 (CHRM1) small molecule agonists, cell-based qHTS assay (AID 1963589). Also: nearly all actives have a fitted effect of over 35% in size. Also: potency is read from the fitted curve at half-maximal effect. A digest of the protocol:
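Stable CHRM1-CHO cells (human receptor) were incubated 18 h, dye-loaded for 1 h at 37 C and exposed to test compounds for agonist activity, with calcium-dependent fluorescence followed kinetically.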

Experiment [17] deals with Beta-2 adrenergic receptor (Homo sapiens) (UniProt P07550). Briefly: Adrenergic beta2 receptor (ADRB2) small molecule agonists, cell-based qHTS assay (AID 1963593).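 Also: CHO cells stably overexpressing human ADRB2.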 The gist of the method: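 CHO cells stably over-expressing ADRB2 were plated overnight at 37C, then dosed with compounds plus a stimulation mix containing 100uM IBMX and 25uM Ro-20-1724 for 0.5hr at room temperature. cAMP was measured by HTRF competition, 1hr.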

For experiment [18], the target named is D(2) dopamine receptor (Homo sapiens) (UniProt P14416). Briefly: Dopamine D2 receptor (DRD2) small molecule antagonists, cell-based qHTS assay (AID 1963595; active = well fitted inhibition curve with a large enough effect in the signal ratio in the repeat runs, with a control signal flat; the % refers to the signal ratio). A digest of the protocol: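 DRD2-HEK293; 0.1 mM Ro20-1724; cpd 10 min RT; NKH477 200 nM + quinpirole 12 nM, 30 min RT; HTRF cAMP (cAMP-d2/anti-cAMP cryptate), 665/620 nm ratio after 1 h.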
Experiment [19] is described as follows: p53 small molecule agonists, cell-based qHTS assay (AID 1963582; active = well fitted activation curve with a large enough effect in the signal ratio in the repeat runs, not every such curve was filed as active; the % refers to the signal ratio). A digest of the protocol:
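Agonist activity was scored from beta-lactamase FRET fluorescence in p53RE-bla cells treated 16 h at 37 C with compounds in DMSO, substrate incubation being 2 h at room temperature.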

Sequence of D(2) dopamine receptor (Homo sapiens) (P14416 whole entry, looked up): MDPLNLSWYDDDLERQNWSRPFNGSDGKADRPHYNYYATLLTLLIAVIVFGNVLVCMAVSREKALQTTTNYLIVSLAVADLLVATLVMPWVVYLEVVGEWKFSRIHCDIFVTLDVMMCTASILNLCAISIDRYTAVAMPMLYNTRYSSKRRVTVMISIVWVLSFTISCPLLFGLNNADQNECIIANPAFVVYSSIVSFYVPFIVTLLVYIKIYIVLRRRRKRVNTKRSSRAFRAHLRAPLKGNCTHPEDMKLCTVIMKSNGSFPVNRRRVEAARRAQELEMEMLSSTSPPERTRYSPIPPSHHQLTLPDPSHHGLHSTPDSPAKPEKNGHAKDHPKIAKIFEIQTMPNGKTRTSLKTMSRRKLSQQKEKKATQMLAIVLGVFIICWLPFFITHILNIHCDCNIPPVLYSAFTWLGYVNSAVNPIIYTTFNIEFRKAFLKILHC
Sequence of 5-hydroxytryptamine receptor 2A (Homo sapiens) (P28223 whole entry, looked up): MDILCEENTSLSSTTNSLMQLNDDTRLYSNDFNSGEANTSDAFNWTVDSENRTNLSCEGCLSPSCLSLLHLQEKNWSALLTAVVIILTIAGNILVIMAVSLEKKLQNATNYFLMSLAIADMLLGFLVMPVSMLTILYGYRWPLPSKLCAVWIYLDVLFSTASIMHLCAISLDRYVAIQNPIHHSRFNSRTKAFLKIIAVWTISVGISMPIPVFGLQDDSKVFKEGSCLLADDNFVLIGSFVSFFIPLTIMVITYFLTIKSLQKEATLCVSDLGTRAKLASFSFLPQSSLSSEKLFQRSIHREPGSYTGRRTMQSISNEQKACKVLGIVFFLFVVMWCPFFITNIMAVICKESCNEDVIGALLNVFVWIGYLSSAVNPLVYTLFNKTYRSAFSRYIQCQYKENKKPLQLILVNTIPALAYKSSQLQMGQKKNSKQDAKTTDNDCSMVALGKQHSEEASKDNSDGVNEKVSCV
Sequence of Gonadotropin-releasing hormone receptor (Homo sapiens) (P30968 whole entry, looked up): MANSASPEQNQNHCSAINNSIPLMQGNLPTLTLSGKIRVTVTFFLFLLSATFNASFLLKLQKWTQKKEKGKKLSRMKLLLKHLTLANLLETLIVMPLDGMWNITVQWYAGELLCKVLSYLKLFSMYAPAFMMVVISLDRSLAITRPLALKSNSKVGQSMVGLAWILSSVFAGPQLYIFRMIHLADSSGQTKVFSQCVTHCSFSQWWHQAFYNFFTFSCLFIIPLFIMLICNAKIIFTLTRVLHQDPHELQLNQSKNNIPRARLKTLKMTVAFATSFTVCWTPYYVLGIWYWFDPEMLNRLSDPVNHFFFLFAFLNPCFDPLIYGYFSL
Sequence of KiSS-1 receptor (Homo sapiens) (Q969F8 whole entry, looked up): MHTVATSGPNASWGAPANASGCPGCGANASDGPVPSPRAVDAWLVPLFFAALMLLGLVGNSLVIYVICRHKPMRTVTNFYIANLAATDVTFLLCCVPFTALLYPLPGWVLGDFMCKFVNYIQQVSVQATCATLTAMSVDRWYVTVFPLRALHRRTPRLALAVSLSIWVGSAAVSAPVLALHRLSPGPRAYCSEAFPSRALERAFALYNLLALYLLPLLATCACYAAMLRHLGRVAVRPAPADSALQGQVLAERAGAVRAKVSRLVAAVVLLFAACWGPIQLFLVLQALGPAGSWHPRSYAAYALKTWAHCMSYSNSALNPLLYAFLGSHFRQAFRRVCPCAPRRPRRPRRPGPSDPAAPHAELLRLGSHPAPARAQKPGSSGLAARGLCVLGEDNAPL
Sequence of Beta-2 adrenergic receptor (Homo sapiens) (P07550 whole entry, looked up): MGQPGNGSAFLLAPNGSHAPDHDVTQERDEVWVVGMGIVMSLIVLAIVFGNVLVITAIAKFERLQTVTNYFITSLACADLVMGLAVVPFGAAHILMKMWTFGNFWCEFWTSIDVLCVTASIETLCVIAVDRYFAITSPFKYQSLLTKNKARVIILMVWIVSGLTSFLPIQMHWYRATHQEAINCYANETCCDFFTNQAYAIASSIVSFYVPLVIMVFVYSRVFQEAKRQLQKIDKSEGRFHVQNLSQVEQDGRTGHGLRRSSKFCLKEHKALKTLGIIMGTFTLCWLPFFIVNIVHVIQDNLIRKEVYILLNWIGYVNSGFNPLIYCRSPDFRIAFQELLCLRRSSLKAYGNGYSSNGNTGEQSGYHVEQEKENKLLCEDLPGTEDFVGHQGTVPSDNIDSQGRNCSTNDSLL
Sequence of Muscarinic acetylcholine receptor M1 (Homo sapiens) (P11229 whole entry, looked up): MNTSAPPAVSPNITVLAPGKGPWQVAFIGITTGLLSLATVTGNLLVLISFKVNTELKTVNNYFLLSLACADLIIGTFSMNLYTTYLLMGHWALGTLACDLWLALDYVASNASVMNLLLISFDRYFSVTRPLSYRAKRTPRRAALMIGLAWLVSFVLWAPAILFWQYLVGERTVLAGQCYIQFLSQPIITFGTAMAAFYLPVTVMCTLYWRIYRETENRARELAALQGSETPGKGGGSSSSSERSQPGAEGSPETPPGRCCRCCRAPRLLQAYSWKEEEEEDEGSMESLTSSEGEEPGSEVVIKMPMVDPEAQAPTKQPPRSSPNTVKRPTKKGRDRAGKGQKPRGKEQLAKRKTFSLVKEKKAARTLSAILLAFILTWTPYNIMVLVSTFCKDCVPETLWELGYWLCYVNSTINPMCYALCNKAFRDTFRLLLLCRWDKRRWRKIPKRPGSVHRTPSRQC

Take `CC(C)CC(N(C)C)C1(c2ccc(Cl)cc2)CCC1` (configuration not stated): the Potency result in [1], in experiment [2], in experiment [3], in experiment [4], in experiment [5] and in experiment [6] was “inactive” in each case. In addition, the Potency entry in [8], in [9], in experiment [10], in experiment [11] and in experiment [12] was “inactive” each time. In [7], the Potency was 0.793 µM (active).

`Cc1cc(C(F)(C(F)(F)F)C(F)(F)F)ccc1NC(=O)c1cccc(I)c1C(=O)NC(C)(C)CS(C)(=O)=O`: the Potency entry in experiment [1], in experiment [2], in [3], in experiment [4], in [5] and in experiment [6] was “inactive” in each case. The Potency entry in [7], in experiment [13], in experiment [14], in [15], in experiment [16] and in experiment [9] was “inactive” each time. The Potency result in experiment [10], in experiment [11], in experiment [17], in experiment [12] and in experiment [18] was “inactive” each time.

Regarding `Brc1cccc(-c2ccccc2)c1`, the Potency result in [1], in [2], in experiment [3], in [4], in [5] and in experiment [6] was “inactive” each time. The Potency entry in [7], in experiment [8], in [13], in [14], in experiment [10] and in experiment [11] was “inactive” throughout. Further, the Potency result in experiment [17], in experiment [12] and in [18] was “inactive” in each case.

In the case of `CC1CN1P(=O)(N1CC1C)N1CC1C` (configuration not stated), the Potency result in experiment [1], in experiment [2], in experiment [3], in experiment [4], in experiment [5] and in experiment [6] was “inactive” in each case. The Potency entry in [7], in experiment [13], in [14], in [15], in experiment [16] and in experiment [9] was “inactive” in each case. For the same compound, the Potency result in experiment [10], in [11], in experiment [12] and in experiment [18] was “inactive” throughout.

As to `CCCCN(CCCC)C(=S)[S-].CCCCN(CCCC)C(=S)[S-].[Zn+2]`, the Potency in experiment [1] was 6.11 µM (active); in experiment [2], 1.93 µM (active); in experiment [3], 17.4 µM (active); in [7], 3.63 µM (active); in experiment [8], 25.7 µM (active); in [16], 19.5 µM (active). Also, the Potency result in experiment [4], in experiment [5], in [6], in experiment [13], in experiment [14] and in experiment [11] was “inactive” throughout.

On to `CCC1(CCC(C)C)C(=O)NC(=O)NC1=O`, for which the Potency entry in experiment [1], in [2], in [3], in experiment [4], in experiment [5] and in [6] was “inactive” throughout. Further, the Potency entry in experiment [7], in [8], in [9], in experiment [10], in [11] and in experiment [12] was “inactive” each time. Moreover, the Potency result in [18] was “inactive”.

Regarding `CNC(=O)O/N=C(\C)SC`, the Potency result in experiment [1], in [2], in [3], in [4], in [5] and in [6] was “inactive” throughout. In addition, the Potency result in [7], in experiment [19], in experiment [13], in experiment [14], in experiment [15] and in [9] was “inactive” each time. The Potency result in experiment [10], in [11], in [17] and in experiment [18] was “inactive” each time.

For the compound `COCc1cnc(C2=NC(C)(C(C)C)C(=O)N2)c(C(=O)O)c1` (configuration not stated), the Potency entry in [1], in [2], in [3], in [4], in experiment [5] and in [6] was “inactive” each time. For the same compound, the Potency entry in experiment [7], in [13], in [14], in experiment [15], in [16] and in [9] was “inactive” throughout. In addition, the Potency entry in experiment [10], in [11], in experiment [17] and in [18] was “inactive” throughout.
